We go through 21 molecules from PubChem BioAssay (Tox21).

Each structure is given as a SMILES string. Inconclusive results are not listed. More than one record can exist for a structure, and the calls need not agree. Calls of active or inactive are those of the source. Unless noted, the call rests on the fitted dose curve; in most records, active means well fitted curve in the direction sought with a large enough effect in the repeat runs; inconclusive means weak or mixed curves; inactive means no such curve, though single readings can be large; an effect the other way counts as inactive or inconclusive.

The nature of assay [1]: qHTS assay to identify small molecule antagonists of the vitamin D receptor (VDR) signaling pathway - cell viability counter screen (AID 743225). Further: nearly all actives have a fitted effect of over 50% in size. A digest of the protocol:
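Cells (VDR-UAS-bla HEK 293T) are plated, rested 4 h at 37C, dosed with compound and 3 nM final 1-alpha,25-dihydroxy vitamin D3, and incubated 16 h. Viability is taken from CellTiter-Glo luminescence in the reporter wells.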
(In general: qHTS replaces the single test concentration by a dilution series.)

Assay [2] is described as follows: qHTS assay to identify small molecule agonists of the NFkB signaling pathway (AID 1159509; active means well fitted curve in the direction sought with a large enough effect in the signal ratio in the repeat runs, not every such curve was filed as active; the % refers to the signal ratio; further: series mostly up to about 61 µM). A digest of the protocol: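 Readout: FRET fluorescence, 405 nm excitation, 460/530 nm emission; beta-lactamase expression disrupts FRET. Cells: ME-180 stably carrying NF-kB-driven bla reporter. Compound exposure 5 hr, 37 C, 5% CO2.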
Assay [3] can be described thus: qHTS assay to identify small molecule agonists of the NFkB signaling pathway - cell viability counter screen (AID 1159515; calls by dose curve; further: series mostly up to about 61 µM; nearly all actives have a fitted effect of over 55% in size). A digest of the protocol:
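Plate 2,000 NFkB-bla ME-180 cells/well; incubate overnight. Add compounds, 5 hr at 37 C. Add FRET substrate, 1.5 hr RT. Add CellTiter-Glo, 30 min RT; read luminescence.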

Assay [4] in a line: qHTS assay to identify small molecule agonists of the endoplasmic reticulum stress response signaling pathway - cell viability counter screen (AID 1159517; calls by dose curve; further: nearly all actives have a fitted effect of over 50% in size; further: potency means the concentration at half of the fitted maximal effect). A digest of the protocol: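 Steps: seed 1,500 ESRE-bla HeLa cells per well; incubate overnight at 37 C, 5% CO2; add compounds in DMSO for 5 hr; run FRET substrate 2 hr RT; add CellTiter-Glo, wait 30 min, read luminescence.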

The target of assay [5] is Nuclear receptor ROR-gamma (Homo sapiens) (UniProt P51449). Kind of assay: qHTS assay to identify small molecule antagonists of the retinoid-related orphan receptor gamma (ROR-gamma) signaling pathway (AID 1159521;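 further: CHO cells with doxycycline inducible ROR-gamma driving an RORE luciferase reporter; top concentration of the series differs between compounds; nearly all actives have a fitted effect of over 50% in size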). A digest of the protocol:
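RORγ antagonism is scored from reduced reporter luminescence in Tet-on CHO cells. Induction used 1 uM final doxycycline hyclate for 16 h at 37 C, following a 2 h compound exposure.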

Assay [6] in a line: qHTS assay to identify small molecule agonists of the AP-1 signaling pathway - cell viability counter screen (AID 1159525; calls by dose curve; further: nearly all actives have a fitted effect of over 55% in size). A digest of the protocol:
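Same-well cytotoxicity counter screen of the Tox21 10K library in ME-180 cells. The readout is ATP-dependent luminescence after 5 h compound treatment. Data are normalised to DMSO and tetra n-octyl ammonium bromide controls.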

Assay [7] can be described thus: qHTS assay to identify small molecule agonists of the AP-1 signaling pathway (AID 1159526; calls by dose curve).
Assay [8] concerns the target Retinoic acid receptor RXR-alpha (Homo sapiens) (UniProt P19793). The assay is described as follows: qHTS assay to identify small molecule agonists of the RXR signaling pathway (AID 1159527; calls by dose curve; further: nearly all actives have a fitted effect of over 35% in size; further: potency means the concentration at half of the fitted maximal effect). A digest of the protocol:
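qHTS of the Tox21 10K library in GeneBLAzer RXR-alpha HEK 293T cells carrying a beta-lactamase reporter […]; 16 hr treatment, 9-cis retinoic acid as agonist control, FRET read-out.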

Assay [9] is described as follows: qHTS assay to identify small molecule agonists of the RXR signaling pathway - cell viability counter screen (AID 1159529). Further: series mostly up to about 77 µM; nearly all actives have a fitted effect of over 50% in size. A digest of the protocol:
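Cell viability is measured by CellTiter-Glo luminescence, 30 min at room temperature, in wells already read for beta-lactamase. Engineered HEK 293T cells (RXR-alpha-UAS-bla) are dosed 16 hr at 37 C. Tetraoctyl ammonium bromide serves as positive control.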

A short description of assay [10]: qHTS assay to identify small molecule antagonists of the retinoid acid receptor (RAR) signaling pathway - cell viability counter screen (AID 1159551). Further: nearly all actives have a fitted effect of over 35% in size. A digest of the protocol:
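Viability of C3RL4 cells is quantified from ATP by luminescence after 6 h treatment at 37 C with compounds and 1 uM retinol.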

Assay [11] in a line: qHTS assay to identify small molecule antagonists of the retinoic acid receptor (RAR) signaling pathway (AID 1159552; further: nearly all actives have a fitted effect of over 50% in size; further: potency means the concentration at half of the fitted maximal effect). A digest of the protocol:
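Quantitative HTS in C3RL4 RARE-luciferase reporter cells. Compounds were added with 1 uM (final) retinol; luminescence was read after 6 hr.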

Assay [12] is described as follows: qHTS assay to identify small molecule agonists of the retinoic acid receptor (RAR) signaling pathway (AID 1159553). Further: potency means the concentration at half of the fitted maximal effect. A digest of the protocol:
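Compounds dissolved in DMSO were pinned onto C3RL4 cells seeded the previous day, and plates were held 6 hr at 37 C. RARE-driven luciferase output was then read by luminescence.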

Assay [13] is described as follows: qHTS assay to identify small molecule antagonists of the retinoid-related orphan receptor gamma (ROR-gamma) signaling pathway - cell viability counter screen (AID 1159520). Further: nearly all actives have a fitted effect of over 50% in size. A digest of the protocol: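 Tet-on ROR gamma CHO cells were given compounds for 2 hr, then doxycycline hyclate at 1 uM final, and incubated 16 hr at 37 C. Viability was measured as ATP content by CellTiter-Glo luminescence.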

The nature of assay [14]: qHTS assay to identify small molecule agonists of the endoplasmic reticulum stress response signaling pathway (AID 1159516; active means well fitted activation curve with a large enough effect in the signal ratio in the repeat runs, not every such curve was filed as active; the % refers to the signal ratio). A digest of the protocol: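 Beta-lactamase expression from the ER stress response element in HeLa reporter cells is quantified with the LiveBLAzer B/G FRET substrate, read at 405 nm excitation after 2 hr at room temperature, following 5 hr compound treatment at 37 C.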

Sequence of Retinoic acid receptor RXR-alpha (Homo sapiens) (P19793 whole entry, looked up): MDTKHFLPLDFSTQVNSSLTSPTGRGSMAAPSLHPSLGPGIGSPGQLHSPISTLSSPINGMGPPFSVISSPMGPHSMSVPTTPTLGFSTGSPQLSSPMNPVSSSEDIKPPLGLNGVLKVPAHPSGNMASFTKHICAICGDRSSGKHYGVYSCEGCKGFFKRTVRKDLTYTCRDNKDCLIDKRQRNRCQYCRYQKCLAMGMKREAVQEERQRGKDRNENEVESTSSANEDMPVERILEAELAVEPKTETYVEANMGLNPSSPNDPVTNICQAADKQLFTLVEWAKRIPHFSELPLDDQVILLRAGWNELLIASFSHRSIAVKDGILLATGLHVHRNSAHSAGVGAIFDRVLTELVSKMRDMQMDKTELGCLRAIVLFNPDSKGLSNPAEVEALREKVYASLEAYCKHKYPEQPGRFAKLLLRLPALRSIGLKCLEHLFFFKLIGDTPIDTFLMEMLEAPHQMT

Take `BrCC1CO1` (stereo not given): the Potency entry in assay [1], in assay [4], in assay [5], in [6], in assay [8] and in assay [9] was “inactive” each time. For the same molecule, the Potency entry in assay [10], in assay [11] and in assay [12] was “inactive” in each case. Besides, the result in assay [2], in [3] and in assay [7] was inactive.
As for `N#CC(Br)(Br)C(N)=O`, the Potency result in assay [1], in assay [4], in [13], in assay [5], in assay [6] and in [9] was “inactive” in each case. Further, the Potency entry in [10] and in assay [12] was “inactive” in each case. For the same molecule, the molecule was called inactive in assay [2], in assay [3] and in assay [7]. For the same molecule, the Potency in assay [8] is 1.55 µM (active); in assay [11], 4.86 µM (active).
For the molecule `CCOP(=S)(OCC)Oc1ccc(Cl)cc1Cl`, the Potency entry in assay [1], in assay [4], in assay [13], in assay [5], in [6] and in assay [8] was “inactive” throughout. Besides, the Potency result in assay [9], in assay [10], in [11] and in [12] was “inactive” in each case. Further, the molecule was called inactive in assay [2], in assay [3] and in [7].
On to `O=C(O)C(Cl)Br` (stereo not given), for which the molecule was called inactive in assay [2], in [14] and in [7]. Also, the Potency entry in [4], in [13], in assay [5], in assay [6], in assay [8] and in [9] was “inactive” in each case. The Potency entry in [10], in [11] and in assay [12] was “inactive” throughout.
`CCC(C)(C#N)N=NC(C)(C#N)CC` (stereo not given): the Potency result in [1], in assay [4], in [13], in assay [5], in assay [6] and in assay [8] was “inactive” each time. Besides, the Potency result in assay [9], in [10] and in assay [11] was “inactive” each time. Moreover, the molecule was classed as inactive in assay [2], in assay [3] and in assay [7].
`COc1cccc(C=O)c1`: the Potency entry in [1], in assay [4], in assay [13], in assay [5], in [6] and in [8] was “inactive” in each case. Moreover, the Potency result in assay [9], in assay [10], in [11] and in assay [12] was “inactive” throughout. Moreover, the molecule was classed as inactive in assay [2], in assay [3] and in [7].
As to `CCCCOC(C)=O`, the call in assay [2], in [14] and in assay [7] was inactive. For the same molecule, the Potency result in [4], in [13], in [5], in [6], in assay [8] and in assay [9] was “inactive” each time. The Potency result in [10], in assay [11] and in assay [12] was “inactive” each time.
With `CCC(C)C(C)(COC(N)=O)COC(N)=O` (stereo not given), the Potency result in assay [1], in assay [4], in [5], in [6], in [8] and in [9] was “inactive” in each case. The Potency entry in assay [10] and in [11] was “inactive” throughout. In addition, the call in assay [2], in [3] and in assay [7] was inactive.
Take `CN=CNc1ccc(C)cc1C`: the Potency result in assay [1], in assay [4], in [13], in assay [5], in [8] and in assay [9] was “inactive” each time. In addition, the Potency result in assay [10] and in [11] was “inactive” each time. Further, the call in assay [2], in [3] and in assay [7] was inactive.
With `ClC1=C(Cl)C2(Cl)C(CBr)CC1(Cl)C2(Cl)Cl` (stereo not given), the Potency entry in assay [1], in assay [13], in assay [5], in assay [8], in assay [9] and in assay [10] was “inactive” throughout. For the same molecule, the Potency entry in assay [12] was “inactive”. The molecule was classed as inactive in assay [2] and in assay [3]. Moreover, the Potency in assay [4] is 54.9 µM (active) and inactive; in [11], 54.5 µM (active) and inactive.
Consider `CON(C)C(=O)Nc1ccc(Br)c(Cl)c1`, for which the outcome in assay [2], in [3] and in [7] was inactive. For the same molecule, the Potency result in assay [4], in assay [5], in [6], in [8], in assay [9] and in assay [10] was “inactive” throughout. For the same molecule, the Potency entry in [11] was “inactive”. The Potency in assay [12] was 21.7 µM (active).
With `S=C=S`, the Potency entry in assay [1], in [4], in [13], in [5], in assay [8] and in assay [9] was “inactive” throughout. Also, the Potency result in [10] and in [11] was “inactive” in each case. In addition, the molecule was classed as inactive in assay [2], in assay [3] and in assay [7].
Turning to `CNC(=O)Oc1ccccc1C(C)C`, the Potency result in assay [1], in assay [4], in assay [13], in [5], in [6] and in [9] was “inactive” throughout. For the same molecule, the Potency entry in assay [10], in assay [11] and in [12] was “inactive” in each case. Also, the molecule was classed as inactive in assay [2], in [3] and in assay [7]. The Potency in assay [8] was 49 µM (active).
`[P]#[In]`: the Potency result in assay [1], in [4], in [13], in assay [5], in assay [6] and in assay [8] was “inactive” in each case. Besides, the Potency result in [9], in [10], in assay [11] and in assay [12] was “inactive” each time. For the same molecule, the outcome in assay [2], in assay [3] and in assay [7] was inactive.
For `CC(O)CCl` (stereo not given), the Potency result in assay [1], in [4], in [13], in assay [5], in assay [6] and in [8] was “inactive” each time. The Potency result in assay [9], in [10], in [11] and in assay [12] was “inactive” throughout. The outcome in assay [2], in assay [3] and in assay [7] was inactive.
As for `C/C=C/CC#N`, the Potency result in assay [1], in [4], in assay [13], in assay [5], in assay [6] and in assay [9] was “inactive” each time. Also, the Potency entry in assay [10], in assay [11] and in assay [12] was “inactive” throughout. Besides, the molecule was classed as inactive in assay [2], in assay [3] and in assay [7].
Consider `CCSC(=O)Cl`, for which the Potency entry in assay [1], in [4], in assay [13], in assay [5], in assay [6] and in [8] was “inactive” in each case. Moreover, the Potency entry in assay [9], in assay [10], in assay [11] and in [12] was “inactive” in each case. Besides, the molecule was called inactive in assay [2], in assay [3] and in assay [7].
In the case of `O=C(Cl)C(Cl)Cl`, the Potency entry in [1], in assay [4], in [13], in assay [5], in assay [6] and in assay [8] was “inactive” throughout. The Potency entry in [9], in assay [10], in assay [11] and in [12] was “inactive” each time. The molecule was classed as inactive in [2], in assay [3] and in assay [7].
`C=CC(=O)OCCN(C)C`: the Potency result in assay [1], in assay [4], in assay [13], in assay [5], in assay [6] and in assay [8] was “inactive” in each case. Moreover, the Potency entry in [9], in [10], in assay [11] and in [12] was “inactive” in each case. For the same molecule, the outcome in assay [2], in assay [3] and in assay [7] was inactive.
In the case of `Nc1c(Cl)c(F)nc(OCC(=O)O)c1Cl`, the Potency entry in assay [1], in assay [4], in assay [13], in [5], in [6] and in [8] was “inactive” each time. The Potency entry in [9], in assay [10] and in assay [11] was “inactive” each time. The molecule was classed as inactive in [2], in assay [3] and in assay [7].
In the case of `O=C(Cl)C(Cl)(Cl)Cl`, the molecule was called inactive in assay [2], in [14] and in assay [7]. The Potency result in assay [4], in assay [13], in assay [5], in [6], in assay [8] and in assay [9] was “inactive” each time. Besides, the Potency entry in [10] and in assay [11] was “inactive” each time.
